Screening data: PubChem, National Center for Advancing Translational Sciences (NCATS)
Many of the other results were omitted from the sample, so hits are more common in it than they were.
TDP1 cell CPT – growth inhibition of DT40 Tdp1-/-;hTDP1 cells with camptothecin (screen for TDP1 inhibitors); chicken DT40 Tdp1-/-;hTDP1 cells + 20 nM CPT, ATP luminescence, 48 h; Potency, µM (doses to about 46.2 µM), inactives show at the highest dose activity change, negative = growth inhibition, actives largely listed as inhibitors; 420,000 tested, 12% active; also: potency is read from the fitted curve at half-maximal effect; nearly all actives have a fitted effect of over 55% in size
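Cell growth measured by CellTiter-Glo luminescence after a minimum 48 h, 37 C compound exposure with 20 nM CPT in Tdp1-knockout DT40 cells stably expressing hTDP1, seeded 400/well; qHTS titration format.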
12-LOX inh – inhibitors of human 12S-lipoxygenase ALOX12; P18054; purified 12hLO, xylenol orange hydroperoxide absorbance; Potency, µM (series often up to 108 µM), for inactives: at the highest dose activity change, negative = inhibition, hits mostly inhibitors; 580,000 tested, 1.1% active; AID 1671190; also: potency is read from the fitted curve at half-maximal effect
Target sequence (P18054 whole entry, looked up): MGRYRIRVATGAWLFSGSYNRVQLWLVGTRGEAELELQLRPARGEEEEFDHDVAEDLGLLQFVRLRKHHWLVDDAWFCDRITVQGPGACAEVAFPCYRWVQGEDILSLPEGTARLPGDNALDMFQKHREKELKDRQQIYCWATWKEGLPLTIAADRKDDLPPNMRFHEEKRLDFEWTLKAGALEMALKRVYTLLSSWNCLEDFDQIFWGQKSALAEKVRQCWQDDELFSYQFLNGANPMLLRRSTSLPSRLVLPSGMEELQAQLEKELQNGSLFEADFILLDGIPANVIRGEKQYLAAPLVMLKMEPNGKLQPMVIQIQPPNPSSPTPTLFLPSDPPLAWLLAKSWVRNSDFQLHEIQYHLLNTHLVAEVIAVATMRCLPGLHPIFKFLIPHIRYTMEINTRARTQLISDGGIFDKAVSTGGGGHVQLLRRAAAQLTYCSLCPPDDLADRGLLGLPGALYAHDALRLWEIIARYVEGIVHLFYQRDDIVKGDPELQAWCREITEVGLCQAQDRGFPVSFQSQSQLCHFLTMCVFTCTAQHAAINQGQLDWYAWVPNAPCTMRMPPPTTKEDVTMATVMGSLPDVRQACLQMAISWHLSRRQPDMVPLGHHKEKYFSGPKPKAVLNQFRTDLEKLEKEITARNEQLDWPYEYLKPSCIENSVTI
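Purified human 12hLO (150 nM final) in 25 mM Hepes, 0.01% Triton X-100, pH 7.0 was preincubated 15 min at room temperature with compound. Then 40 uM arachidonic acid was added, 30 min. Hydroperoxide was read by Fe-XO absorbance ratio 573/405 nm.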
IL1B secr inh – inhibitors of inflammasome signaling (IL-1 beta secretion). THP-1 LPS/ATP IL-1B secretion, AlphaLISA, 16 h; hits give low values. AID 743279. 360,000 tested, 4.7% active. activity change, % at 57.5 µM; in the data active = activity change below about -50%; inconclusive = mostly about -30% to -49%
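Secreted IL-1B measured by AlphaLISA bead assay after 16 h compound exposure of THP-1 cells; compounds (final up to 57.5 uM) added 1 h before LPS (250 ng/mL) and ATP (1.25 mM) stimulation; lower signal means less secretion.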
HT1080-NT tox – kills 2HG-producing HT-1080-NT fibrosarcoma cells. HT-1080-NT fibrosarcoma viability, CellTiter-Glo ATP luminescence, 48 h. Potency, µM (doses to about 46.1 µM), inactives show top-dose activity, negative = less viability, hits mostly cytotoxic. 360,000 tested, 1.6% active;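 also: NT is the 2HG producing partner of a matched IDH1 knockdown line; potency is read from the fitted curve at half-maximal effect; 0% = DMSO-treated cells and -100% = media-only wells without cells; nearly all actives have a fitted effect of over 55% in size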
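Toxicity toward the 2HG-producing NT line was scored as %Activity, normalised to DMSO and no-cell wells, from CellTiter-Glo luminescence after 48 hours' treatment.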
TDP1 cell noCPT – qHTS for Inhibitors of human tyrosyl-DNA phosphodiesterase 1 (TDP1): qHTS in cells in absence of CPT; 420,000 tested, 15% active; Potency, µM (titrated, usually from 46.2 µM), inactives show at the highest dose activity change, negative = growth inhibition, most hits filed as inhibitors; DT40 Tdp1-/- hTDP1 cells, no CPT, ATP luminescence, 48 h; also: potency is read from the fitted curve at half-maximal effect; nearly all actives have a fitted effect of over 55% in size
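Readout: luminescence from CellTiter-Glo after 30 min in the dark at RT. Cells: DT40 Tdp1-/- with stable hTDP1, 400/well. Exposure: compounds alone, ≥48 hr, 37 °C.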
HT1080 IDH1KD tx – HT-1080 IDH1 knockdown cell toxicity (counter line); HT-1080 IDH1 knockdown viability, ATP luminescence, 48 h; Potency, µM (titrated, usually from 46.1 µM), inactives show top-dose activity, negative = toxicity, most hits filed as cytotoxic; 360,000 tested, 2% active; AID 686971;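 also: potency is read from the fitted curve at half-maximal effect; 0% = DMSO wells and -100% = cell-free medium wells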
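Luminescent ATP read-out (CellTiter-Glo, 10 min at room temperature) after 48 h compound exposure at 37 °C gave viability of IDH1-knockdown HT-1080 cells. Activity was normalised to DMSO and cell-free wells, then fitted as concentration-response curves.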
Starred values were filed as active, the others as inactive; u = inconclusive; x = no result shown; [ ] = dose if it differs, or a comment. Unless noted, calls follow the shape of the dose curve; as a rule, active = well fitted curve in the direction sought with a large enough effect; inconclusive = small, poorly fitted or top-dose-only effect, or another doubt; inactive = no such curve, though single readings can be large; an effect the other way counts as inactive or inconclusive. Unless noted, % is scaled to controls: 0 for no effect and ±100 for the full control effect.

SMILES | TDP1 cell CPT | 12-LOX inh | IL1B secr inh | HT1080-NT tox | TDP1 cell noCPT | HT1080 IDH1KD tx
COc1ccccc1N(CC(=O)Nc1ccc2c(c1)OCO2)S(=O)(=O)c1ccccc1 | u | u | 7 | -8% | 13µM* | -7%
Cc1nn2c(=O)cc(COC(=O)c3cccc(NC(=O)c4ccc(F)cc4)c3)nc2s1 | 12µM* | -14% | x | x | 10µM* | x
Cc1ccc(N2C(=O)N(Cc3cccc(Cl)c3)c3ccccc3S2(=O)=O)cc1 | u | -20% | x | x | u | x
O=C(Nc1cccc(S(=O)(=O)N2CCCCC2)c1)c1cccc2cccnc12 | x | -2% | x | x | x | x
COc1ccc(CNC(=O)C2CCN(c3nnc(-n4cccc4CNc4ccc(C)cc4)s3)CC2)c(OC)c1 | 16µM* | -4% | x | x | 13µM* | x
CN(C)CC(C#N)C(O)c1ccccc1 (stereo unspecified) | x | -19% | x | x | x | x
CCOC(=O)c1sc(NC(=O)c2ccccc2OCC)nc1C | 21µM* | 6% | 18 | 0% | u | 23%
O=C(O)CSc1c2c(nc3cc(C(=O)Nc4cccc(C(F)(F)F)c4)ccc13)CCC2 | 2% | 45µM* | -28 | 1% | 17% | -1%
CCOC(=O)c1c(C)n(C)c2ccc(O)c(CN3CCN(C)CC3)c12 | -7% | -9% | -1 | 5% | -18% | 0%
COc1cc(NCCCCC(C)N)c2nccc(C)c2c1 (stereo unspecified) | 5.8µM* | u | -12 | u | 3.7µM* | u
CCOC(=O)c1cc(-c2ccc(OC)cc2)n(CCC(=O)NCc2ccc(OC)cc2)c1C | u | 0% | x | x | 18µM* | x
Cc1ccc(NC(=O)Nc2ccc3nc(N4CCN(C)CC4)cc(C)c3c2)cc1C | 12µM* | u | x | x | 4.6µM* | x
CCCCc1c(O)nc(SCC(=O)c2ccccc2)n(-c2ccccc2OC)c1=O | -9% | u | x | 6% | 8.2µM* | 18%
O=c1cc(N2CCOCC2)oc2c(Nc3ccccc3)nccc12 | x | 7%[176 µM] | x | x | x | x
Cc1cccc(C)c1OCC(=O)Nc1nc(-c2ccc(Br)cc2)ns1 | u | u | x | x | 16µM* | x
CC[C@H]1c2[nH]c3ccc(C(C)C)cc3c2[C@@H]2CCN3C(=O)CCC[C@H]1[C@H]23 | 10µM* | u | -13 | 4% | 10µM* | 2%
O=C(Nc1cccc(-c2ccc(N3CCOCC3)nn2)c1)c1cccc(Cl)c1 | -21% | 8% | 11 | 2% | 21µM* | -1%
CCOc1ccc(CCNC(=O)CN2C(=O)CCSc3ccccc32)cc1 | 5% | 10% | -11 | 4% | u | -1%
CS(=O)(=O)N1CCCN(C(=O)C2CCC2)CCNC(=O)CC1c1ccccc1 (stereo unspecified) | x | 34% | x | x | x | x
CC1CCC(NC(=O)CN2C(=O)c3ccccc3S2(=O)=O)CC1 (stereo unspecified) | 2% | 5% | -9 | 14% | 3% | 9%
CC1CC(C)CN(C(=O)CSc2nc(Cc3cccs3)nc3ccccc23)C1 (stereo unspecified) | u | -4% | -61* | u | 21µM* | u
CC(C(=O)OCC(=O)c1ccc([N+](=O)[O-])cc1)N1C(=O)C2C3CCC(C3)C2C1=O (stereo unspecified) | 16µM* | -13% | -5 | 13% | u | 14%
COc1cc(/C=C/C(=O)N2CCN(C(=O)/C=C/c3cc(OC)c(OC)c(OC)c3)CC2)cc(OC)c1OC | -4% | x | -8 | 19% | -16% | 15%
COc1cc(O)c(C(CCN2CCCC2)c2ccc(N(C)C)cc2)c(OC)c1 (stereo unspecified) | 15µM* | 0% | -13 | 3% | 21µM* | -15%
COc1ccc(CCNC(=O)c2ccc3c(c2)CCN3S(C)(=O)=O)cc1OC | -12% | -15% | x | x | u | x
SMILES | TDP1 cell CPT | 12-LOX inh | IL1B secr inh | HT1080-NT tox | TDP1 cell noCPT | HT1080 IDH1KD tx
COc1ccc(NC(=O)N2CCN(S(C)(=O)=O)CC2)cc1OC | -4% | -18% | 16 | -5% | -9% | -2%
CCCCc1c(O)nc(SCC(=O)N2CCOCC2)n(-c2ccc(C)cc2)c1=O | -14% | -17% | 13 | 0% | u | 3%
Cc1ccc(C2N(C)C(=O)c3ccccc3N2C)cc1 (stereo unspecified) | -12% | -26% | -3 | u | 21µM* | u
Brc1ccc(-c2noc(Cc3ccccc3)n2)cc1 | x | -2% | x | x | x | x
COc1ccc(C(=O)N2CCCC(c3noc(COc4ccccc4F)n3)C2)cc1 (stereo unspecified) | x | 1% | x | x | x | x
COc1cccc(C2Cn3nnc(-c4nc(-c5ccc(C(F)(F)F)cc5)no4)c3CO2)c1 (stereo unspecified) | x | 34% | x | x | x | x
Cc1ccc(S(=O)(=O)Oc2ccc3c(C)cc(=O)oc3c2)cc1 | x | 8% | x | x | x | x
COc1ccc(NC(=O)Cn2c(=O)oc3cc(S(=O)(=O)N4CCCCC4C)ccc32)cc1 (stereo unspecified) | 18µM* | -30% | x | x | 21µM* | x
Oc1cccc(/C=N/N2CCN(c3ccccn3)CC2)c1 | -14% | -3% | -9 | 0% | -21% | 7%
CCOC(=O)C(C(=O)OCC)c1cc(Br)c2noc3c2c1C(=O)c1ccccc1-3 | 3.7µM* | u | -89* | 9.2µM* | 2.6µM* | 12µM*
CCOC(=O)C(=CNC(C)=O)C(=O)OCC | x | 17% | x | x | x | x
CC(C)N(c1ccccc1)c1ccc(NC(=O)[C@@H]2O[C@H](CO)[C@@H](O)[C@H]2O)cc1 | 21µM* | 5% | 10 | 21% | u | 0%
CC(NC(=O)c1cc2c(=O)n(C)c3ccccc3c2n1C)c1ccc2c(c1)OCCO2 (stereo unspecified) | 29µM* | 1%[57.4 µM] | 13 | 14% | 13µM* | 8%
N#Cc1ccccc1Sc1ccccc1C(=O)Nc1ccc2ccccc2c1 | -22% | -1% | -22 | -13% | u | -18%
O=C(CCc1ncc(-c2ccc(F)cc2)o1)Nc1nccs1 | x | 32% | x | x | x | x
CCCc1ccc(C(=O)NNc2ccc(F)cc2)cc1 | -3% | 18µM* | -11 | 4.1µM* | -1% | 7.3µM*
